In the antibiotic and cytotoxicity screens of Wong et al. (2023):
The whole screen tested about 39,000 compounds, of which about 500 (1.3%) were called active. The sample as a whole holds a higher share of actives than the screen did.

What follows are compounds tested on S. aureus RN4220 (assay: growth inhibition call (relative growth <= 0.2)). Settings: 50 µM.

Which growth inhibition call does the source give for `Brc1ccc2nc(N3CCCN(Cc4ccccc4)CC3)nc(NC3CCN(Cc4ccccc4)CC3)c2c1` here?
The growth inhibition call was “active”.

For `NC(=O)CSc1nnnn1-c1ccccc1`, which growth inhibition call is on record?
Its growth inhibition call is “inactive”.

With `CO[C@H]1/C=C\O[C@@]2(C)Oc3c(C)c(O)c4c(O)c(c(/C=N/N=C/N5CCCCC5)c(O)c4c3C2=O)NC(=O)/C(C)=C\C=C/[C@H](C)[C@H](O)[C@@H](C)[C@@H](O)[C@@H](C)[C@H](OC(C)=O)[C@@H]1C` as the compound, how does the growth inhibition call read?
Its growth inhibition call is “active”.

With `COc1ccc(S(=O)(=O)N(C)C[C@@H]2Oc3c(NC(=O)NC(C)C)cccc3C(=O)N([C@H](C)CO)C[C@H]2C)cc1` as the compound, how does the growth inhibition call read?
Its growth inhibition call is “inactive”.

For `C[C@@H]1CN([C@@H](C)CO)C(=O)c2cc(/C=C/c3ccccc3)cnc2O[C@@H]1CN(C)C(=O)C1CCOCC1`, which growth inhibition call is on record?
The growth inhibition call was “inactive”.

Which growth inhibition call does the source give for `Cc1ccc(S(=O)(=O)N(C)C[C@@H]2OCCCC[C@@H](C)Oc3ccc(NC(=O)Nc4ccc(F)cc4)cc3C(=O)N([C@H](C)CO)C[C@H]2C)cc1` here?
The growth inhibition call was “inactive”.

`COc1ccccc1CNC(=O)C[C@@H]1CC[C@H]2[C@@H](COC[C@H](O)CN2C(=O)Nc2ccc(Cl)cc2)O1` was tested. Which growth inhibition call did it give?
Its growth inhibition call is “inactive”.

For `O=C(C[C@H]1CC[C@@H]2[C@H](COC[C@H](O)CN2C(=O)Nc2ccc(C(F)(F)F)cc2)O1)NCCc1ccncc1`, which growth inhibition call is on record?
The growth inhibition call was “active”.

`C[C@H](CO)N1C[C@H](C)[C@H](CN(C)C(=O)Nc2ccccc2)Oc2c(NC(=O)Nc3ccc(C(F)(F)F)cc3)cccc2C1=O` was tested. Which growth inhibition call did it give?
The growth inhibition call was “inactive”.

`CN1CCN(c2cc3c(cc2F)c(=O)c(C(=O)O)cn3-c2ccc(F)cc2)CC1.Cl` was tested. Which growth inhibition call did it give?
The growth inhibition call was “active”.

`NCCC(O)C(=O)NC1CC(N)C(OC2OC(CN)C(O)C(O)C2O)C(O)C1OC1OC(CO)C(O)C(N)C1O.O` (configuration not stated) was tested. Which growth inhibition call did it give?
Its growth inhibition call is “inactive”.

For `C[C@H](CO)N1C[C@H](C)[C@@H](CN(C)S(=O)(=O)c2cn(C)cn2)Oc2ccc(NC(=O)C3CC3)cc2C1=O`, which growth inhibition call is on record?
The growth inhibition call was “inactive”.

How did the growth inhibition call turn out when `CC1CN(c2c(F)c(N)c3c(=O)c(C(=O)O)cn(C4CC4)c3c2F)CC(C)N1` (configuration not stated) was run?
Its growth inhibition call is “inactive”.

For `Cc1noc(C)c1NC(=O)Nc1ccc2c(c1)C(=O)N([C@H](C)CO)C[C@@H](C)[C@@H](CN(C)C(=O)C1CCCCC1)OCCCC[C@@H](C)O2`, which growth inhibition call is on record?
Its growth inhibition call is “inactive”.

`CCCCc1oc2ccccc2c1C(=O)c1cc(I)c(OCCN(CC)CC)c(I)c1` was tested. Which growth inhibition call did it give?
The growth inhibition call was “inactive”.

`CS(=O)(=O)CCOC(=O)C1=CC(CCCO)=C[C@@H](c2ccc(CN3CCCC3)cc2)N(Cc2sc3ccccc3c2Cl)C=C1C(=O)OCCS(C)(=O)=O` was tested. Which growth inhibition call did it give?
Its growth inhibition call is “active”.

Which growth inhibition call does the source give for `NC(=O)N1C(=O)[C@H]2[C@H](C1=O)[C@H]1C=C(CCCO)[C@@H]2[C@H](c2cccs2)N1Cc1cc2c(cc1Br)OCO2` here?
Its growth inhibition call is “inactive”.

For `C[C@@H]1CN([C@H](C)CO)C(=O)c2cccc(NS(C)(=O)=O)c2O[C@@H]1CN(C)C(=O)Nc1ccc(C(F)(F)F)cc1`, which growth inhibition call is on record?
The growth inhibition call was “active”.

How did the growth inhibition call turn out when `C[C@H](CO)N1C[C@H](C)[C@H](CN(C)S(=O)(=O)c2cn(C)cn2)Oc2ccc(NC(=O)Cc3cn(C)c4ccccc34)cc2C1=O` was run?
The growth inhibition call was “inactive”.

For `C[C@@H]1CN([C@@H](C)CO)C(=O)c2cccc(NS(C)(=O)=O)c2O[C@H]1CN(C)C(=O)Nc1ccc(C(F)(F)F)cc1`, which growth inhibition call is on record?
Its growth inhibition call is “active”.

How did the growth inhibition call turn out when `O=C(C[C@H]1C[C@@H]2c3cc(NS(=O)(=O)c4ccc(F)cc4)ccc3O[C@@H]2[C@@H](CO)O1)NCc1ccncc1` was run?
The growth inhibition call was “inactive”.

With `Cc1noc(C)c1NC(=O)Nc1ccc2c(c1)C(=O)N([C@@H](C)CO)C[C@@H](C)[C@@H](CN(C)Cc1ccc(C(=O)O)cc1)OCCCC[C@H](C)O2` as the compound, how does the growth inhibition call read?
Its growth inhibition call is “inactive”.

With `CCCCCCCCC=CCCCCCCCC(=O)[O-].[NH3+]CCO` as the compound, how does the growth inhibition call read?
The growth inhibition call was “inactive”.

`CCn1cc(C(=O)O)c(=O)c2cc(F)c(N3CCNC(C)C3)c(F)c21.Cl` (configuration not stated) was tested. Which growth inhibition call did it give?
The growth inhibition call was “active”.

How did the growth inhibition call turn out when `CN(CCCCCCCCCCN(C)C(=O)Oc1cccc([N+](C)(C)C)c1)C(=O)Oc1cccc([N+](C)(C)C)c1` was run?
Its growth inhibition call is “active”.

How did the growth inhibition call turn out when `CO[C@H]1CN(C)C(=O)c2cc(NS(=O)(=O)CC(F)(F)F)ccc2OC[C@@H](C)N(C(=O)NC(C)C)C[C@H]1C` was run?
The growth inhibition call was “inactive”.

With `COc1ccc(C#Cc2ccc3c(c2)[C@@]2(C(=O)N3C(=O)N[C@@H](C)c3ccccc3)[C@H](c3ccc(OCCO)cc3)N3[C@H](c4ccccc4)[C@H](c4ccccc4)OC(=O)[C@H]3[C@@H]2C(=O)O)cc1` as the compound, how does the growth inhibition call read?
Its growth inhibition call is “inactive”.

`CCOc1ccc(CO[C@@H]2O[C@H](CO)[C@@H](O)[C@H](O)[C@H]2NC(C)=O)cc1OC` was tested. Which growth inhibition call did it give?
Its growth inhibition call is “inactive”.

`CC(C)NC(=O)N(C)C[C@H]1OCCCC[C@@H](C)Oc2ccc(NC(=O)C3CCCCC3)cc2C(=O)N([C@H](C)CO)C[C@H]1C` was tested. Which growth inhibition call did it give?
Its growth inhibition call is “inactive”.

Which growth inhibition call does the source give for `CO[C@@H](CN(C)C(=O)Nc1ccc(C(F)(F)F)cc1)[C@@H](C)CN(Cc1ccccc1Cl)[C@@H](C)CO` here?
The growth inhibition call was “inactive”.

For `Cc1ccc(S(=O)(=O)Nc2ccc3c(c2)C(=O)N([C@H](C)CO)C[C@@H](C)[C@@H](CN(C)Cc2ccc4c(c2)OCO4)OCCCC[C@@H](C)O3)cc1`, which growth inhibition call is on record?
Its growth inhibition call is “inactive”.

How did the growth inhibition call turn out when `C[C@H]1CN([C@@H](C)CO)C(=O)Cc2cc(NS(=O)(=O)c3cn(C)cn3)ccc2O[C@H]1CN(C)S(=O)(=O)c1cn(C)cn1` was run?
Its growth inhibition call is “inactive”.

How did the growth inhibition call turn out when `CCC[C@H]1CN(S(=O)(=O)c2c(C)cc(C)c3nonc23)C[C@@H]1N` was run?
Its growth inhibition call is “inactive”.

Which growth inhibition call does the source give for `O=C(NC(CO)C(O)c1ccc([N+](=O)[O-])cc1)C(Cl)Cl` (configuration not stated) here?
The growth inhibition call was “active”.

For `C[C@H](CO)N1C[C@H](C)[C@@H](CN(C)Cc2ccc(-c3ccccc3)cc2)Oc2c(NS(=O)(=O)c3ccc(F)cc3)cccc2C1=O`, which growth inhibition call is on record?
Its growth inhibition call is “inactive”.

With `C[C@@H]1CN([C@H](C)CO)S(=O)(=O)c2ccc(-c3ccncc3)cc2O[C@H]1CN(C)C(=O)c1ccc2c(c1)OCO2` as the compound, how does the growth inhibition call read?
Its growth inhibition call is “inactive”.

How did the growth inhibition call turn out when `Cc1noc(C)c1S(=O)(=O)Nc1cccc2c1O[C@@H](CN(C)Cc1ccc(C(=O)O)cc1)[C@@H](C)CN([C@H](C)CO)C2=O` was run?
The growth inhibition call was “inactive”.

Which growth inhibition call does the source give for `CC(=O)[C@]1(O)Cc2c(O)c3c(c(O)c2[C@@H](O[C@@H]2C[C@@H](N)[C@H](O)[C@@H](C)O2)C1)C(=O)c1c(O)cccc1C3=O` here?
The growth inhibition call was “active”.

How did the growth inhibition call turn out when `Cn1cnc(S(=O)(=O)N2C[C@@H](O)COC[C@@H]3O[C@H](CC(=O)NC4CCCC4)CC[C@H]32)c1` was run?
The growth inhibition call was “inactive”.

`NC[C@H]1O[C@H](O[C@@H]2[C@H](O)[C@@H](O[C@H]3O[C@H](CO)[C@@H](O)[C@H](N)[C@H]3O)[C@H](N)C[C@@H]2N)[C@H](O)[C@@H](O)[C@@H]1O` was tested. Which growth inhibition call did it give?
The growth inhibition call was “inactive”.

`O=C1C=C(O)C(=O)c2ccccc21` was tested. Which growth inhibition call did it give?
Its growth inhibition call is “inactive”.

Which growth inhibition call does the source give for `COc1ccc(NC(=O)N(C)C[C@@H]2Oc3ccc(NC(=O)C4CC4)cc3CC(=O)N([C@@H](C)CO)C[C@@H]2C)cc1` here?
Its growth inhibition call is “inactive”.

How did the growth inhibition call turn out when `O=C(C[C@@H]1CC[C@@H]2[C@H](COC[C@@H](O)CN2S(=O)(=O)c2ccc(Cl)cc2)O1)NCC1CCCCC1` was run?
The growth inhibition call was “inactive”.

For `COc1ccc(NC(=O)N(C)C[C@H]2OCCCC[C@@H](C)Oc3ccc(NS(=O)(=O)c4ccc(OC)cc4)cc3C(=O)N([C@@H](C)CO)C[C@@H]2C)cc1`, which growth inhibition call is on record?
The growth inhibition call was “inactive”.

Which growth inhibition call does the source give for `COCCOC(=O)N1C(=O)[C@@]2(c3cc(C#CC4=CCCCC4)ccc31)[C@H](C(=O)N1CCN(c3ncccn3)CC1)[C@H]1C(=O)O[C@H](c3ccccc3)[C@H](c3ccccc3)N1[C@@H]2c1ccc(OCCO)cc1` here?
The growth inhibition call was “inactive”.

How did the growth inhibition call turn out when `COCC#Cc1ccc2c(c1)O[C@H](CN(C)C(=O)c1ccccc1F)[C@@H](C)CN([C@@H](C)CO)S2(=O)=O` was run?
The growth inhibition call was “inactive”.

`O=C(NCCN1CCOCC1)[C@@]1(Cc2ccccc2)N=C(c2ccc(OCCCO)cc2)O[C@H]1c1ccccc1` was tested. Which growth inhibition call did it give?
Its growth inhibition call is “inactive”.

With `O=C1OCCN/C1=C/C(=O)c1ccccc1` as the compound, how does the growth inhibition call read?
Its growth inhibition call is “inactive”.

Which growth inhibition call does the source give for `CC(C)[N+]1(C)C2CCC1CC(OC(=O)C(CO)c1ccccc1)C2.[Br-]` (configuration not stated) here?
Its growth inhibition call is “inactive”.

Which growth inhibition call does the source give for `CO[C@@H]1[C@@H](OC(=O)c2ccc(C)[nH]2)[C@@H](O)[C@@H](Oc2ccc3c(c2C)OC(=O)[C@H](NC(=O)c2[nH]cc(CC(=O)Nc4cc5ccc(O[C@@H]6OC(C)(C)[C@H](OC)[C@@H](OC(=O)c7ccc(C)[nH]7)[C@H]6O)c(C)c5oc4=O)c2C)C3)CC1(C)C` here?
The growth inhibition call was “inactive”.

Which growth inhibition call does the source give for `C[C@@H]1CN([C@H](C)CO)C(=O)c2cccc(NC(=O)Nc3ccc(C(F)(F)F)cc3)c2O[C@H]1CN(C)CC1CCCCC1` here?
Its growth inhibition call is “inactive”.

With `CN1C[C@H](C(N)=O)CC1=O` as the compound, how does the growth inhibition call read?
The growth inhibition call was “inactive”.

With `C[C@H]1CN([C@@H](C)CO)C(=O)c2cc(NC(=O)Nc3ccc(C(F)(F)F)cc3)ccc2O[C@H]1CN(C)Cc1ccc(C(=O)O)cc1` as the compound, how does the growth inhibition call read?
The growth inhibition call was “inactive”.

Which growth inhibition call does the source give for `C[C@H]1CN([C@@H](C)CO)C(=O)c2cccc(NC(=O)CCCCCC(=O)Nc3ccccc3N)c2O[C@H]1CN(C)C(=O)Nc1cccc2ccccc12` here?
The growth inhibition call was “inactive”.

Which growth inhibition call does the source give for `O=C(C[C@H]1CC[C@H]2[C@@H](COC[C@H](O)CN2C(=O)Nc2ccc(Cl)cc2)O1)NCCc1ccncc1` here?
Its growth inhibition call is “inactive”.

How did the growth inhibition call turn out when `COc1ccc(NC(=O)Nc2ccc3c(c2)C(=O)N([C@H](C)CO)C[C@H](C)[C@H](CN(C)C(=O)NC(C)C)OCCCC[C@H](C)O3)cc1` was run?
Its growth inhibition call is “inactive”.

`CCCCc1oc2ccc(NS(C)(=O)=O)cc2c1C(=O)c1ccc(OCCCN(CCCC)CCCC)cc1` was tested. Which growth inhibition call did it give?
The growth inhibition call was “active”.

With `COc1ccc(NC(=O)N(C)C[C@H]2Oc3c(NC(=O)c4ccc(-c5nccs5)cc4)cccc3C(=O)N([C@@H](C)CO)C[C@H]2C)cc1` as the compound, how does the growth inhibition call read?
Its growth inhibition call is “inactive”.

Which growth inhibition call does the source give for `O=C(C[C@@H]1CC[C@H]2[C@@H](COC[C@H](O)CN2S(=O)(=O)c2ccccc2)O1)N1CCOCC1` here?
The growth inhibition call was “inactive”.

Which growth inhibition call does the source give for `C[C@@H]1CN([C@@H](C)CO)C(=O)CCCn2nncc2CO[C@@H]1CN(C)C(=O)Nc1cccc(C(F)(F)F)c1` here?
The growth inhibition call was “inactive”.

With `COCC#Cc1ccc2c(c1)O[C@@H](CN(C)C(=O)c1ccccc1)[C@@H](C)CN([C@@H](C)CO)S2(=O)=O` as the compound, how does the growth inhibition call read?
Its growth inhibition call is “inactive”.

`CCCCCCOC(=O)/N=C(/N)c1ccc(NCc2nc3cc(C(=O)N(CCC(=O)OCC)c4ccccn4)ccc3n2C)cc1` was tested. Which growth inhibition call did it give?
The growth inhibition call was “inactive”.
